Experiments:
Assay in all cases: DAPPL (digital affinity profiling via proximity ligation, sequencing); 10 mM Tris-HCl pH 7.5, 50 mM NaCl, 1 mM DTT, 4% glycerol, room temperature, 30 min; GST-TFs on glutathione beads, 16-mer random dsDNA library, 0.1% formaldehyde crosslink after washing; high values mean tight binding
FLI1 = target: T1, FLI1 (Homo sapiens, UniProt Q01543 1-452); settings: protein: recombinant; tags: N-terminal GST; dsDNA, one strand shown
T1 sequence: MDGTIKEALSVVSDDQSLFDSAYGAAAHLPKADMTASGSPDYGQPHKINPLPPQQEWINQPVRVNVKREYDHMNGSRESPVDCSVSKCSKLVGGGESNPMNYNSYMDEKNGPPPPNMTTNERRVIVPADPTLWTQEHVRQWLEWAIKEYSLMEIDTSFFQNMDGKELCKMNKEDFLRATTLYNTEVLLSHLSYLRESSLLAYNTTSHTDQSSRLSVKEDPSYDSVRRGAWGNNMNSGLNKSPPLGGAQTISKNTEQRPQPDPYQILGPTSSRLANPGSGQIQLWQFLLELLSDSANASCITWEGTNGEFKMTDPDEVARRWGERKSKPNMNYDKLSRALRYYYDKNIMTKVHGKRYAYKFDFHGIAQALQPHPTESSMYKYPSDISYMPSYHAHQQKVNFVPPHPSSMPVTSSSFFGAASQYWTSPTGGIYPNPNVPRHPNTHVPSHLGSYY
Outline: (§1)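 Pools of DNA-barcoded human transcription factors, expressed in yeast as GST fusions on glutathione beads and combined with a tag-only sample, were incubated with 200 nmole of a 16-mer random double-stranded DNA library. Incubation took 30 min at room temperature in Tris/NaCl/DTT/glycerol buffer and was followed by washing, 0.1% formaldehyde crosslinking, proximity ligation (BsaI/T4 ligase, 1 h, 37 °C), PCR amplification and sequencing on an Illumina NextSeq500. Binding signal is the ratio of a hexamer's read frequency for a factor to its frequency for the tag-only sample.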

ELK1 = target: T2, ELK1 (Homo sapiens, UniProt P19419 1-428); settings: protein: recombinant; tags: N-terminal GST; dsDNA, one strand shown
T2 sequence: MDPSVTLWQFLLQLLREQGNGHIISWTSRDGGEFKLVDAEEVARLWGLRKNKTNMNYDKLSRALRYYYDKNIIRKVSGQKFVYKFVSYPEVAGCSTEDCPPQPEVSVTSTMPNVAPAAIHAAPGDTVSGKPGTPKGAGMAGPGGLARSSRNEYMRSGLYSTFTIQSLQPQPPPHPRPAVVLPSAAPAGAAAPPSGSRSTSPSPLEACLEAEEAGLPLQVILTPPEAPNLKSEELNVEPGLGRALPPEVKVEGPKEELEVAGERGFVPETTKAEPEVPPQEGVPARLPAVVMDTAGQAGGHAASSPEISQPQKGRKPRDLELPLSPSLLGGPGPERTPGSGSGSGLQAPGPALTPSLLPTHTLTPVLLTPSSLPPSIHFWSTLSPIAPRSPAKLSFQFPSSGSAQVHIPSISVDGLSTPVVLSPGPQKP
Outline: as §1

GABPA = target: T3, GABPA (Homo sapiens, UniProt Q06546 1-454); settings: protein: recombinant; tags: N-terminal GST; dsDNA, one strand shown
T3 sequence: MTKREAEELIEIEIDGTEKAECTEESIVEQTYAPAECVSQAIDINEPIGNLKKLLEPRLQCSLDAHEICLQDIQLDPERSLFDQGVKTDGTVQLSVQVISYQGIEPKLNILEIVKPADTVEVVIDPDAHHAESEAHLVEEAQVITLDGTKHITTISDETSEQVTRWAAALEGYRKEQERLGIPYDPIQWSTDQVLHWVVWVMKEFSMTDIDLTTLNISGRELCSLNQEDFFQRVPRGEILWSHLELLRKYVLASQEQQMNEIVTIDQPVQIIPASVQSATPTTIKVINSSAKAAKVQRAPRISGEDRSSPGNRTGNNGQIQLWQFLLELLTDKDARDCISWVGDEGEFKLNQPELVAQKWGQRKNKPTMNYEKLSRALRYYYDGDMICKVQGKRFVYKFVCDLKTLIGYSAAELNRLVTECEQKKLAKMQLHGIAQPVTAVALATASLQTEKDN
Outline: as §1

ERG = target: T4, ERG (Homo sapiens, UniProt P11308 1-479); settings: protein: recombinant; tags: N-terminal GST; dsDNA, one strand shown
T4 sequence: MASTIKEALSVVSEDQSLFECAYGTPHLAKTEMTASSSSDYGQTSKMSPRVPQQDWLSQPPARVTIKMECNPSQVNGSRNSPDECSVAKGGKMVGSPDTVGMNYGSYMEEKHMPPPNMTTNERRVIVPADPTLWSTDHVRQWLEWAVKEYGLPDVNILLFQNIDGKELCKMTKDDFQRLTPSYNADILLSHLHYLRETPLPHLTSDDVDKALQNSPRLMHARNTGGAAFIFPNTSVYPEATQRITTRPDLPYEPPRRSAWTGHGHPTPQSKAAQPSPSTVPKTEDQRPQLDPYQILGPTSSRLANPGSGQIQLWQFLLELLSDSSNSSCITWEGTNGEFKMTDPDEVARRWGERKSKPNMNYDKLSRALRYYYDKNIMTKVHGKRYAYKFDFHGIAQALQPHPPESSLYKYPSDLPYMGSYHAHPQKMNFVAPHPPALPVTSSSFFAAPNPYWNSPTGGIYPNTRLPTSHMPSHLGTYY
Outline: as §1

ELF1 = ELF1 (Homo sapiens, UniProt P32519 1-619); settings: protein: recombinant; tags: N-terminal GST; dsDNA, one strand shown
Outline: as §1

EHF = target: T5, EHF (Homo sapiens, UniProt Q9NZC4 1-300); settings: protein: recombinant; tags: N-terminal GST; dsDNA, one strand shown
T5 sequence: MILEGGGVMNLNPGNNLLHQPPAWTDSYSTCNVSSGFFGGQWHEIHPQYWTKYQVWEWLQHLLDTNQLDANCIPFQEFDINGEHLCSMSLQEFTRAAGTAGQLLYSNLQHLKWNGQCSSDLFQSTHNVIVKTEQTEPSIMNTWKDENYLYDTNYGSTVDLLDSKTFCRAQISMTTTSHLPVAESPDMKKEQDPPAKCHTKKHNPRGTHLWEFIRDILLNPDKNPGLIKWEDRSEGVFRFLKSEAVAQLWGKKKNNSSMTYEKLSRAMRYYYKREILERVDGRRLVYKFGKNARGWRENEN
Outline: as §1

SPI1 = SPI1 (Homo sapiens, UniProt P17947 1-270); settings: protein: recombinant; tags: N-terminal GST; dsDNA, one strand shown
Outline: as §1

SPIB = SPIB (Homo sapiens, UniProt Q01892 1-262); settings: protein: recombinant; tags: N-terminal GST; dsDNA, one strand shown
Outline: as §1

ELK3 = target: T6, ELK3 (Homo sapiens, UniProt P41970 1-407); settings: protein: recombinant; tags: N-terminal GST; dsDNA, one strand shown
T6 sequence: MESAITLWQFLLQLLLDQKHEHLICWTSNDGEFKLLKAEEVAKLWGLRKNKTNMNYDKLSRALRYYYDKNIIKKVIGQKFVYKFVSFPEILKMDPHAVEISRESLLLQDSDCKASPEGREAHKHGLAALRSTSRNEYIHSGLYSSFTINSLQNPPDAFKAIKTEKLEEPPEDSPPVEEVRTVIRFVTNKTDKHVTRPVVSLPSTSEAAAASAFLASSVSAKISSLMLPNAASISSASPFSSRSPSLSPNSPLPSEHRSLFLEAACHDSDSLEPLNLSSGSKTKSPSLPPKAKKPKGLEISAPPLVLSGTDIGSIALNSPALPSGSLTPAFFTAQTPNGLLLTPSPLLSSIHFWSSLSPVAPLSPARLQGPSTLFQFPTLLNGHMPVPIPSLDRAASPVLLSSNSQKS
Outline: as §1

FEV = target: T7, FEV (Homo sapiens, UniProt Q99581 1-238); settings: protein: recombinant; tags: N-terminal GST; dsDNA, one strand shown
T7 sequence: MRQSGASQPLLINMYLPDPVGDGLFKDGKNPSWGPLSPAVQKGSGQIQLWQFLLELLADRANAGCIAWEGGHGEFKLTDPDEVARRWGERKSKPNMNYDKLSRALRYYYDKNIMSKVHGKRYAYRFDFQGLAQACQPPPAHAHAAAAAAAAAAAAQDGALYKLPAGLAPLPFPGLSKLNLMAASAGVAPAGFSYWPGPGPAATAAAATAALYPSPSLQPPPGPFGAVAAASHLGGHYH
Outline: as §1

ETV5 = ETV5 (Homo sapiens, UniProt P41161 1-510); settings: protein: recombinant; tags: N-terminal GST; dsDNA, one strand shown
Outline: as §1

HSF1 = HSF1 (Homo sapiens, UniProt Q00613 1-529); settings: protein: recombinant; tags: N-terminal GST; chain copies: 3; dsDNA, one strand shown
Outline: as §1

SPIC = target: T8, SPIC (Homo sapiens, UniProt Q8N5J4 1-248); settings: protein: recombinant; tags: N-terminal GST; dsDNA, one strand shown
T8 sequence: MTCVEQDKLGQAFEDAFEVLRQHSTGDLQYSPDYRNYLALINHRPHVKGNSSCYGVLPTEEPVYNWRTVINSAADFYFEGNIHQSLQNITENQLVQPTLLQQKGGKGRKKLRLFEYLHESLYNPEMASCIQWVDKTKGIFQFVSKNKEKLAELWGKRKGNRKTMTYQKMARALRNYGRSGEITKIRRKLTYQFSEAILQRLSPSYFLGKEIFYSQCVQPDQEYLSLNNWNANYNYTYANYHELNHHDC
Outline: as §1

ELF4 = ELF4 (Homo sapiens, UniProt Q99607 1-663); settings: protein: recombinant; tags: N-terminal GST; dsDNA, one strand shown
Outline: as §1

ELK4 = target: T9, ELK4 (Homo sapiens, UniProt P28324-2 1-405); settings: protein: recombinant; tags: N-terminal GST; dsDNA, one strand shown
T9 sequence: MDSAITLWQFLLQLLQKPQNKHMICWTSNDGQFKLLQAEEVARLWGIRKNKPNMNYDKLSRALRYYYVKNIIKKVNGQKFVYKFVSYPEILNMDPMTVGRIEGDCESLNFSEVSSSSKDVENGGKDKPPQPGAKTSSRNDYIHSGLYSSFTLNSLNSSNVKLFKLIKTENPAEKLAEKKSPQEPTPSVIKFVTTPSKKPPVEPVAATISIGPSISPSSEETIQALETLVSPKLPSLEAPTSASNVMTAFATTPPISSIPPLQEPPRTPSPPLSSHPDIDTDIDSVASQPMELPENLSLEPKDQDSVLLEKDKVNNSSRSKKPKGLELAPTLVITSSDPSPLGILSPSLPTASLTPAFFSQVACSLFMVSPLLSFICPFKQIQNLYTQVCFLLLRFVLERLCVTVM
Outline: as §1

ETV2 = target: T10, ETV2 (Homo sapiens, UniProt O00321 1-342); settings: protein: recombinant; tags: N-terminal GST; dsDNA, one strand shown
T10 sequence: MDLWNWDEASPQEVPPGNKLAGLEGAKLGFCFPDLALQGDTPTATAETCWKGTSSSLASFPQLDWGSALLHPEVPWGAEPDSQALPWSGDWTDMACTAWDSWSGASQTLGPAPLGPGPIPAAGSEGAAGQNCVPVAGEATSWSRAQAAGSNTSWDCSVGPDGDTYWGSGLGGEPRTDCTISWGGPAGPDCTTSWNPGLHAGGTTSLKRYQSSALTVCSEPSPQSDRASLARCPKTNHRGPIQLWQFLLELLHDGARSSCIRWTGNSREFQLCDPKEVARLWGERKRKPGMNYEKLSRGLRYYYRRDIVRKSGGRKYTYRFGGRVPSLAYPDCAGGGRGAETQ
Outline: as §1

ELF3 = target: T11, ELF3 (Homo sapiens, UniProt P78545 1-371); settings: protein: recombinant; tags: N-terminal GST; dsDNA, one strand shown
T11 sequence: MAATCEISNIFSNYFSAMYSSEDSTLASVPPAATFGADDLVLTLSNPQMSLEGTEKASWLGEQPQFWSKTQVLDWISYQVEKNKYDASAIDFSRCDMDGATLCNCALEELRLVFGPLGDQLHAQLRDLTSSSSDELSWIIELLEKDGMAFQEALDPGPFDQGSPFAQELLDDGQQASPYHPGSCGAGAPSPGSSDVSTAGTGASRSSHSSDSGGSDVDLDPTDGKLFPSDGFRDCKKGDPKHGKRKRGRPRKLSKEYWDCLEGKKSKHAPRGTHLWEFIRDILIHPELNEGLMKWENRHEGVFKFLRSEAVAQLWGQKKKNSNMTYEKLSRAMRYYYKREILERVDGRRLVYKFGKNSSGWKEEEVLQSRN
Outline: as §1

CRX = CRX (Homo sapiens, UniProt O43186 1-299); settings: protein: recombinant; tags: N-terminal GST; dsDNA, one strand shown
Outline: as §1

ETV1 = ETV1 (Homo sapiens, UniProt P50549 1-477); settings: protein: recombinant; tags: N-terminal GST; dsDNA, one strand shown
Outline: as §1

SPIB, sequence (Q01892 whole entry): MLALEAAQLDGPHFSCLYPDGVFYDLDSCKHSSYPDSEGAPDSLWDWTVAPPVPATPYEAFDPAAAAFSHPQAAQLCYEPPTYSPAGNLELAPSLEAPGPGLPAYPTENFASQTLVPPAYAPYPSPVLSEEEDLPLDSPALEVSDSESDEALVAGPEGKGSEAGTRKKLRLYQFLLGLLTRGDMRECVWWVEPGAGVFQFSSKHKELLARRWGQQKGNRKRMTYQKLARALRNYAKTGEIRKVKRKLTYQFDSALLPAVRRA
ELF4, sequence (Q99607 whole entry): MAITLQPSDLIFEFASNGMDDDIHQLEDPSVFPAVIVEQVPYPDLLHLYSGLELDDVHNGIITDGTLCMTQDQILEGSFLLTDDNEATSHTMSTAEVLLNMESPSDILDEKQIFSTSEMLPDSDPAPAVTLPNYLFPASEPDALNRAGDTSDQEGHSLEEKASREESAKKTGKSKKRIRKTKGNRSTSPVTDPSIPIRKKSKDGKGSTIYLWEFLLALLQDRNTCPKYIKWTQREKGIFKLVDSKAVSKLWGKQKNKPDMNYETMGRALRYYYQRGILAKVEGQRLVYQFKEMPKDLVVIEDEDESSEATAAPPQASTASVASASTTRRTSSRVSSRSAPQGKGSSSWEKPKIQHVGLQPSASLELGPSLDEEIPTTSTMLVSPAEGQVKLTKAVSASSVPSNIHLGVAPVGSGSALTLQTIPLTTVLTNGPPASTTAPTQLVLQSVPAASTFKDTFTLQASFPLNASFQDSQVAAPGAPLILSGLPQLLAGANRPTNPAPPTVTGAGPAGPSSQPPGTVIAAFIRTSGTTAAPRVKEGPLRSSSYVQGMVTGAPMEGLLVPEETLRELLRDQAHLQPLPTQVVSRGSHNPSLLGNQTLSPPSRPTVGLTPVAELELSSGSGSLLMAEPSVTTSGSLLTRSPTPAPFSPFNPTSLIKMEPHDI
ETV5, sequence (P41161 whole entry): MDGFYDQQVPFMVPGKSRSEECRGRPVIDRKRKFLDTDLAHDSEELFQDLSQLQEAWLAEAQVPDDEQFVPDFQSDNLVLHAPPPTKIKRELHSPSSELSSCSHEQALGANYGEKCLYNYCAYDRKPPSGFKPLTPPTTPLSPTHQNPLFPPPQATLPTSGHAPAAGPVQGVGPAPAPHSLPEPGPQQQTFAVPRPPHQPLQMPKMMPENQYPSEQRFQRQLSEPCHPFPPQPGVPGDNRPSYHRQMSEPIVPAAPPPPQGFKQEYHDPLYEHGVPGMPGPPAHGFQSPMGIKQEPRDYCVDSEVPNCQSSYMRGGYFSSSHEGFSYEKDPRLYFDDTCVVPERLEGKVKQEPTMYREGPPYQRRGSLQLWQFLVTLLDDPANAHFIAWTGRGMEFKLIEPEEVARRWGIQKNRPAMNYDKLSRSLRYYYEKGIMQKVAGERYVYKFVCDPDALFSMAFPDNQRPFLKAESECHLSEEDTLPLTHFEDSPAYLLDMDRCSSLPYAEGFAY
ELF1, sequence (P32519 whole entry): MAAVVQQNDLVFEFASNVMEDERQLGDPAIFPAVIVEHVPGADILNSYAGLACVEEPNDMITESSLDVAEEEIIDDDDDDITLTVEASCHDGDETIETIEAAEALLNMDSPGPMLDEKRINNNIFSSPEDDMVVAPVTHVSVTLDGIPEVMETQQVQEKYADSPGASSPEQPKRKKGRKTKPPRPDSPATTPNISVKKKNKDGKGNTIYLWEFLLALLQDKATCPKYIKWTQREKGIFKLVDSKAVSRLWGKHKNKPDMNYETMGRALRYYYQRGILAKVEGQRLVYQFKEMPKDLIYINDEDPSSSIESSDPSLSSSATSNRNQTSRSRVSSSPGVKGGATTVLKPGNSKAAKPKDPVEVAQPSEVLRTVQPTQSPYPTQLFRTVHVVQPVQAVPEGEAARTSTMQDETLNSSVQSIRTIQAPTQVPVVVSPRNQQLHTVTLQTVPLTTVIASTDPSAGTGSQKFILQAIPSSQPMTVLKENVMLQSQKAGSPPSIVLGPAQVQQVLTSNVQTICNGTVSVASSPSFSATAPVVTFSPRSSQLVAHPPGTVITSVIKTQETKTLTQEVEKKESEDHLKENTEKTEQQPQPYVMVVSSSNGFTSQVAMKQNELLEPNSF
CRX, sequence (O43186 whole entry): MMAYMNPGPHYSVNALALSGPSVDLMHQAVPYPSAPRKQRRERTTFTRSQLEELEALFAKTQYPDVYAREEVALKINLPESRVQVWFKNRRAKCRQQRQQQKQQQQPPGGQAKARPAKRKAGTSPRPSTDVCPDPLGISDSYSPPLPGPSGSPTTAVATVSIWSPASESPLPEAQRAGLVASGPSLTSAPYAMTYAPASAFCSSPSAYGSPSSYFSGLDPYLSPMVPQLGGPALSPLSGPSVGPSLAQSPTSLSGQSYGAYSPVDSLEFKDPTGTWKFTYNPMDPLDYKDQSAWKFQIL
HSF1, sequence (Q00613 whole entry): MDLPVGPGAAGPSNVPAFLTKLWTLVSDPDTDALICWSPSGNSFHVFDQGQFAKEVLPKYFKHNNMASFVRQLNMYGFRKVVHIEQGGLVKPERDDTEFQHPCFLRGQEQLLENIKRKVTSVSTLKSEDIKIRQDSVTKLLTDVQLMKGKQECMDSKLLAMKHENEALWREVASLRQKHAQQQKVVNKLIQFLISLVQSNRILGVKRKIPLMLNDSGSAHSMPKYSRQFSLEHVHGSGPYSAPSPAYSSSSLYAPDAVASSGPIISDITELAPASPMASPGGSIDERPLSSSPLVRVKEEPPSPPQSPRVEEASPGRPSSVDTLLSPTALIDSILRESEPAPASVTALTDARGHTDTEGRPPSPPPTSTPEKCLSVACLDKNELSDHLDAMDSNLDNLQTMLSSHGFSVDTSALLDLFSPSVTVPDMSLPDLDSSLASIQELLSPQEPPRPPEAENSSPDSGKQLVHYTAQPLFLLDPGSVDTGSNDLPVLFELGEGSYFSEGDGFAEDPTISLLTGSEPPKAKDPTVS
ETV1, sequence (P50549 whole entry): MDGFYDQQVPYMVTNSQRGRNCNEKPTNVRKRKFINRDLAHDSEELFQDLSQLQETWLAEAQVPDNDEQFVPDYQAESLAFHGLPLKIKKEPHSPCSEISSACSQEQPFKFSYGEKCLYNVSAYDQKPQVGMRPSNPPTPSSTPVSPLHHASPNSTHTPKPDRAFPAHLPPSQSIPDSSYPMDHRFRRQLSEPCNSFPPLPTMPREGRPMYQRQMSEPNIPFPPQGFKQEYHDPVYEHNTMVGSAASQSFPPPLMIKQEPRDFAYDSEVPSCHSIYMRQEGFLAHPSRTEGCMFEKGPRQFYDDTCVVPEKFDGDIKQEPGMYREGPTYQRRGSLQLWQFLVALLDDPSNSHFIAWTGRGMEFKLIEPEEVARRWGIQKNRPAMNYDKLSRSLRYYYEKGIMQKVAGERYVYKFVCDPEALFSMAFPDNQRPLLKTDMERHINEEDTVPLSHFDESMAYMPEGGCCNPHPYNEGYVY

## CTGCCT
FLI1
  binding signal: 1.2 fold enrichment (6-mer frequency, TF over GST control)
ELK1
  binding signal: 1.28 fold enrichment (6-mer frequency, TF over GST control)
GABPA
  binding signal: 1.33 fold enrichment (6-mer frequency, TF over GST control)
ERG
  binding signal: 1.18 fold enrichment (6-mer frequency, TF over GST control)
ELF1
  binding signal: 1.34 fold enrichment (6-mer frequency, TF over GST control)
EHF
  binding signal: 1.33 fold enrichment (6-mer frequency, TF over GST control)
SPI1
  binding signal: 1.27 fold enrichment (6-mer frequency, TF over GST control)
SPIB
  binding signal: 1.21 fold enrichment (6-mer frequency, TF over GST control)
ELK3
  binding signal: 1.04 fold enrichment (6-mer frequency, TF over GST control)
FEV
  binding signal: 1.2 fold enrichment (6-mer frequency, TF over GST control)
ETV5
  binding signal: 1.18 fold enrichment (6-mer frequency, TF over GST control)
HSF1
  binding signal: 1.13 fold enrichment (6-mer frequency, TF over GST control)
SPIC
  binding signal: 1.07 fold enrichment (6-mer frequency, TF over GST control)
ELF4
  binding signal: 1.21 fold enrichment (6-mer frequency, TF over GST control)
ELK4
  binding signal: 1.14 fold enrichment (6-mer frequency, TF over GST control)
ETV2
  binding signal: 1.15 fold enrichment (6-mer frequency, TF over GST control)
ELF3
  binding signal: 1.17 fold enrichment (6-mer frequency, TF over GST control)
CRX
  binding signal: 1.11 fold enrichment (6-mer frequency, TF over GST control)
ETV1
  binding signal: 1.24 fold enrichment (6-mer frequency, TF over GST control)

From publication PMC7862700, “An all-to-all approach to the identification of sequence-specific readers for epigenetic DNA modifications on cytosine”
